A selection: hits, their analogues and other compounds. The true share with any hit is near 19%.
HepG2 tox: kills HepG2 cells in TGF-b inhibitor counter-screen; 410,000 compounds, 0.76% hits; AID 588856; Potency, µM (doses to about 46.1 µM), for inactives: at the top dose activity change, negative = cytotoxicity, hits mostly cytotoxic; HepG2 CAGA-GFP viability, ATP luminescence, 18 h; further: potency means the concentration at half of the fitted maximal effect
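CellTiter-Glo luminescence gave cytotoxicity after 18 hours at 37 degrees C. The cells were HepG2 CAGA-GFP in 1% FBS DMEM, stimulated with 500 pg/mL TGF-beta after compound addition. %Activity was normalised to no-cell wells (complete cell-killing) and DMSO (no toxicity), and curves were fitted and classified.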
IL-1B inflam inh: inflammasome signaling inhibition, IL-1 beta readout; 360,000 compounds, 4.7% hits; activity change, % at 57.5 µM; THP-1 LPS/ATP IL-1B secretion, AlphaLISA, 16 h; stronger effect = lower value; in the data active means activity change below about -50%; inconclusive means mostly about -30% to -49%; further: on the % scale 0 is the no-effect control and ±100 the full control effect
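Secreted IL-1B measured by AlphaLISA bead assay after 16 h compound exposure of THP-1 cells; compounds (final up to 57.5 uM) added 1 h before LPS (250 ng/mL) and ATP (1.25 mM) stimulation; lower signal means less secretion.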
TGFb inhibitor: inhibitors of TGF-b signaling; HepG2 CAGA-GFP TGF-b/SMAD3 reporter, GFP fluorescence, 18 h; TGF-beta stimulated, 500 pg/mL final; Potency, µM (highest dose often 46.1 µM), for the others: at the highest dose activity, negative = inhibition, most hits filed as inhibitors; 410,000 compounds, 1.2% hits; AID 588855; further: potency means the concentration at half of the fitted maximal effect; on the % scale 0 is the no-effect control and ±100 the full control effect; nearly all actives have a fitted effect of over 65% in size
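HEPG2 CAGA-GFP, 1000 cells/well; 2 h settle, 37 C; cpd via pin tool; TGF-b 500 pg/mL final; 18 h, 37 C; GFP imaging ex488/em500-530; %Activity normalised to -TGF-b and +DMSO controls; CRC fit, curve class.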
DT40 TDP1 CPT: growth inhibition of DT40 Tdp1-/-;hTDP1 cells with camptothecin (screen for TDP1 inhibitors); chicken DT40 Tdp1-/-;hTDP1 cells + 20 nM CPT, ATP luminescence, 48 h; 420,000 compounds, 12% hits; Potency, µM (series often up to 46.2 µM), for inactives: at the top dose activity change, negative = growth inhibition, actives largely listed as inhibitors; further: potency means the concentration at half of the fitted maximal effect; on the % scale 0 is the no-effect control and ±100 the full control effect; nearly all actives have a fitted effect of over 55% in size
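Chicken DT40 Tdp1-/- cells complemented with human TDP1, 400 cells/well, exposed to compounds plus 20 nM camptothecin for at least 48 h at 37 C; viability read as ATP content by CellTiter-Glo luminescence.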
S-ASM inh: human S-ASM enzyme inhibition; 340,000 compounds, 0.006% hits; P17405; AID 504937; placental ASM, HMU-PC fluorogenic substrate, 60 min; Potency, µM (top dose mostly 57.5 µM), inactives show top-dose activity change, negative = inhibition, usual class: inhibitors; further: potency means the concentration at half of the fitted maximal effect
Target sequence (P17405 47-631 limits assumed): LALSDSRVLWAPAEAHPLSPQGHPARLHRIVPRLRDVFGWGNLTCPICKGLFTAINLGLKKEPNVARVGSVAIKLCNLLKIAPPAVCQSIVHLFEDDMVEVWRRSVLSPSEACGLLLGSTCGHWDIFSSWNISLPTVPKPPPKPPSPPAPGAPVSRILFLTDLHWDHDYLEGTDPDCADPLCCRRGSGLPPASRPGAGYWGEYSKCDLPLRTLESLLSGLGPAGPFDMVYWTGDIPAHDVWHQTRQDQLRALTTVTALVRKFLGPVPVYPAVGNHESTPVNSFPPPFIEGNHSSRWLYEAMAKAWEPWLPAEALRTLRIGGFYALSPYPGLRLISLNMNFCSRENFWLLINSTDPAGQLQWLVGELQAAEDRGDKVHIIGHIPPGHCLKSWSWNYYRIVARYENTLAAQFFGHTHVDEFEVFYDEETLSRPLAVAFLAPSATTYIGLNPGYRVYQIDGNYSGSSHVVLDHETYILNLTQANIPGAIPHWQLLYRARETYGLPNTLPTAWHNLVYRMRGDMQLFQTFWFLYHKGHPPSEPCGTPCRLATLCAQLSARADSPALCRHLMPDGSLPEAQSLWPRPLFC
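qHTS format. ASM enzyme prepared from human placenta hydrolyses the fluorogenic substrate HMU-PC0 (9 uM final) over 60 min at 37 °C after a 10 min compound preincubation.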
DT40 TDP1 no CPT: qHTS for Inhibitors of human tyrosyl-DNA phosphodiesterase 1 (TDP1): qHTS in cells in absence of CPT; DT40 Tdp1-/- hTDP1 cells, no CPT, ATP luminescence, 48 h; Potency, µM (titrated, usually from 46.2 µM), without a hit: at the highest dose activity change, negative = growth inhibition, hits mostly inhibitors; 420,000 compounds, 15% hits; further: potency means the concentration at half of the fitted maximal effect; on the % scale 0 is the no-effect control and ±100 the full control effect; nearly all actives have a fitted effect of over 55% in size
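Cells were dispensed at 400 per well, compounds added by pin tool, plates incubated ≥48 hr at 37 °C, then CellTiter-Glo added for 30 min at room temperature before luminescence reading. Line: DT40 Tdp1-/- complemented with hTDP1; camptothecin omitted.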
Numbers without * were called inactive; ? = inconclusive; / = not tested or not shown; [ ] = dose if it differs, or a comment. Unless noted, the call rests on the fitted dose curve; in most records, active means well fitted curve in the direction sought with a large enough effect; inconclusive means small, poorly fitted or top-dose-only effect, or another doubt; inactive means no such curve, though single readings can be large; an effect the other way counts as inactive or inconclusive.

SMILES	HepG2 tox	IL-1B inflam inh	TGFb inhibitor	DT40 TDP1 CPT	S-ASM inh	DT40 TDP1 no CPT
Cc1ccc(C)c(S(=O)(=O)NCc2ccc(C(=O)N3CCC(Cc4ccccc4)CC3)cc2)c1	-26%	-57*	?	?	-18%	?
CCCc1ccccc1OCCNC(C)=O	-1%	0	-18%	18µM*	0%	18µM*
NC(=S)N/N=C/c1ccc(-c2ccc(SC(F)F)cc2)o1	-53%	-30	10µM*	3.7µM*	63%	5.2µM*
N#C/C(=C\c1c(Cl)cccc1Cl)c1nc2ccccc2[nH]1	-14%	-93*	0%	?	0%	-26%
CCOC(=O)c1ccc(NC(=S)NCc2ccccc2)cc1	-18%	-8	-23%	-21%	-2%	?
CCN1CCN(c2ccc(S(=O)(=O)N3CCCCC3)cc2NC(=O)c2ccccc2)CC1	0%	-14	24%	?	0%	?
O=C(Cc1ccc(S(=O)(=O)N2CCOCC2)s1)N1CCN(S(=O)(=O)c2ccc(Cl)cc2)CC1	-10%	?	?	23µM*	2%	23µM*
CC(C)Cc1nc2cc(NS(=O)(=O)N(C)C)cc(C(=O)N3CC4(C)CC3CC(C)(C)C4)c2n1C (stereo not drawn)	/	/	/	-8%[9.04 µM]	/	?
O=C(OCC#CCSc1nnc(-c2cccc3ccccc23)o1)c1cc2ccccc2o1	-1%	/	2%	/	22%	/
CC(C)(C)C(=O)Nc1nc2nc(-c3ccccc3)cc(=O)n2[nH]1	3%	/	-5%	0%	/	2%
CCc1c(C)nc(SCC(=O)N2CCCCC2CC)[nH]c1=O (stereo not drawn)	-10%	13	9%	?	1%	?
CN1C[C@@H]2C(c3ccc(Cl)nc3)C3(c4cccnc4)CC2(C3)[C@H]1c1ccccc1 (stereo partly drawn)	-11%	0	?	-5%	4%	-23%
O=C(CNc1cccc2ccccc12)N/N=C/c1cccc(Oc2ccccc2)c1	-91%	-7	?	?	-20%	26µM*
Cc1[nH]n(-c2ccc([N+](=O)[O-])cc2)c(=O)c1C=NCC1CCCO1 (stereo not drawn)	-50%	10	?	10µM*	0%	10µM*
CC(=O)Oc1oc(-c2ccccc2)nc1C=Nc1ccccc1	-1%	-8	?	-27%	-1%	?
Cc1cccc(NC2=NC(C)(C)N=C(N)N2)c1	-45%	42	-20%	0.46µM*	3%	0.16µM*
CN1CCN(NC(=O)c2cn(-c3ccccc3)nc2-c2cccc(Br)c2)CC1	-101%	-136*	?	?	-2%	?
Cc1ccsc1CN1CCc2nc(Nc3ccccc3)ncc2C1	-26%	/	-22%	?	/	?
COc1ccc(NC(=O)N(C)C[C@H]2OCCCC[C@H](C)Oc3ccc(NC(=O)Nc4ccc5c(c4)OCO5)cc3C(=O)N([C@@H](C)CO)C[C@@H]2C)cc1	0%	-30	-4%	21µM*	/	?
O=C(Cc1csc(-c2ccc(Cl)cc2)n1)Nc1cccc(S(=O)(=O)NC2=NCCC2)c1	-22%	-52*	-34%	-7%	-4%	-14%
CCc1nnc(N/N=C/c2cc(Br)c(O)cc2O)n1N	10µM*	43	7.9µM*	4.1µM*	19%	?
Nc1c(C(=O)Nc2ccccc2Cl)nnn1-c1ccc2c(c1)OCCO2	-6%	-15	-32%	?	-4%	?
Oc1ccc2sc(-c3ccccc3O)c(-c3ccc(OCCN4CCCCC4)cc3)c2c1	/	104	/	21µM*	/	?
COc1ccccc1Cc1nc2ccccc2nc1SCC(=O)Nc1cc(Cl)ccc1OC	5%	/	-2%	?	/	?
